F508del corr – F508del CFTR correction, initial screen, CFBE line, single point; activity (quench increase), % at 7.58 µM; CFBE cells, YFP halide quenching; stimulated with forskolin plus potentiator P3; % fluorescence drop versus neutral controls; 350,000 compounds, 0.36% hits;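 active = mean added fluorescence quench of at least 8% versus neutral control, with both replicates also reaching 8%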;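 note: cells transiently co-express mutant CFTR-F508del with the halide-sensitive YFP; corrector assay measuring rescue of mutant channel to the surface after 24 h compound exposure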
Vif inh – HIV Vif self-association inhibitors, primary screen, imaging, HEK293T, single point; HEK293T cells, Vif self-association by quenched fluorescence, 24 h; inhibition, % at 7.49 µM; 340,000 compounds, 0.35% hits; in the data active = inhibition above about 50%, passing the limit was not always enough
FGF22 binding – binders of human FGF22 protein, primary screen, FGF22 synaptogenesis inhibitor project, biophysical, thermal shift, single point; Fibroblast growth factor 22 (Homo sapiens), Q9HCT0; recombinant FGF22 thermal shift, SYPRO orange fluorescence; percent of sucrose octasulfate shift, DMSO zero; activity (Tm shift, normalised), % at 9.99 µM; 340,000 compounds, 1.5% hits; AID 651658, 2012;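 active = mean Tm shift, scaled 0 neutral to 100 positive control, at about 1.3% or above, every replicate too, limit read from the data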
Target sequence (Q9HCT0 whole entry, looked up): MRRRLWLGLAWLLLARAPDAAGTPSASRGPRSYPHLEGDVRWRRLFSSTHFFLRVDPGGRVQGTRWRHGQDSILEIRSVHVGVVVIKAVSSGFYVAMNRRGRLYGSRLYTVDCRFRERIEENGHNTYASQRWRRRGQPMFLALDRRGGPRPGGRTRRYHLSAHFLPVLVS
Each line names hits and unclear results; the compound was inactive in the other large screens. Shown are actives, neighbours in structure and some others; about 1.7% of the full set was active somewhere.

COc1ccccc1CC(=O)Nc1ccon1	Vif inh 56.1
CCn1c(/C=C/N(C(C)=O)c2ccccc2)[n+](CC)c2ccc(Cl)cc21	none
COc1ccc2c3c(n(C)c2c1)[C@H](CO)N(S(C)(=O)=O)CC31CCN(C(=O)CN(C)C)CC1	none (no result: Vif inh, FGF22 binding)
O=C(C[C@H]1CC[C@H]2[C@@H](COC[C@H](O)CN2C(=O)c2cnccn2)O1)NCc1ccccc1	none (no result: Vif inh)
O=C(O)COc1ccccc1/C=N/NC(=O)c1cc(-c2ccc(F)cc2)nc2ccccc12	FGF22 binding 1.5
COCC#Cc1cnc2c(c1)C(=O)N([C@@H](C)CO)C[C@H](C)[C@@H](CN(C)S(=O)(=O)c1ccccc1)O2	none (no result: Vif inh)
COc1ccc(-c2nn(-c3ccccc3)cc2C(=O)NC(=S)NNC(=O)c2ccncc2)cc1	Vif inh 59.6
CN1c2ccc(-c3ccc(F)cc3)cc2[C@H]2[C@H](CCN2C(=O)C2CCOCC2)[C@@H]1CO	none (no result: Vif inh)
CCO[C@@H]1OC(C(=O)O)=C[C@H](C2CC2)[C@H]1CCCO	FGF22 binding 44
O=C(Cn1nc(-c2ccccc2)ccc1=O)Nc1ccc(NC(=O)c2ccccn2)cc1	FGF22 binding 43.8
CCN1/C(=C2/SC(=S)N(NC(C)=O)C2=O)Sc2ccc(Cl)cc21	none (no result: FGF22 binding)
COc1ccc2c3c([nH]c2c1)[C@@H](CO)N(C(=O)CN(C)C)CC31CCN(CC2CCCCC2)CC1	none (no result: Vif inh)
COC(=O)c1sc(-c2ccc(Cl)cc2)cc1NC(=O)CSCC(=O)O	Vif inh 51
Cn1cc(/C=N/n2cnc3scc(-c4ccc(Cl)cc4)c3c2=O)c2ccccc21	Vif inh 54.1 (no result: F508del corr, FGF22 binding)
CN1CCC(=NNC(=O)c2cn(-c3ccccc3)nc2-c2ccccc2)CC1	FGF22 binding 43
CCCn1c(SCC(=O)Nc2cc(C)on2)nc2c1c(=O)n(C)c(=O)n2C	none (no result: F508del corr, FGF22 binding)
C[C@@H]1CN([C@H](C)CO)S(=O)(=O)c2ccc(-c3ccc(C#N)cc3)cc2O[C@@H]1CN(C)Cc1cccc(F)c1	none (no result: Vif inh)
COCC(=O)N1C[C@H]2[C@@H](c3ccccc31)[C@@H](CO)N2C(=O)Nc1ccccc1F	none (no result: Vif inh)
Cc1ccccc1S(=O)(=O)NCC[C@H]1CC[C@H](NC(=O)C2CCCCC2)[C@H](CO)O1	none (no result: Vif inh)
C[C@@H]1CCCCO[C@@H](CN(C)S(=O)(=O)c2ccccc2)[C@H](C)CN([C@H](C)CO)C(=O)c2cc(NC(=O)C3CCCCC3)ccc2O1	none (no result: Vif inh, FGF22 binding)
CCC(CC)NC(=O)Nc1cccc(C)c1C	FGF22 binding 43.2
CCOCC(O)CNC(=O)c1ccc(OC2CCN(C(=O)c3cccnc3)CC2)cc1 (configuration not stated)	none
CO[C@@H]1CN(C)C(=O)c2ccc(NC(C)=O)cc2OC[C@H](C)N(C(=O)C2CC2)C[C@@H]1C	none (no result: Vif inh)
O=C(CC1CC1)N1CC2(C1)[C@@H](c1ccccc1)[C@@H](CO)N2C(=O)C1CCOCC1	none (no result: Vif inh)
Cc1ccccc1OC(C)C(=O)Nc1ccc(S(=O)(=O)Nc2nccs2)cc1 (configuration not stated)	none
O=C1CN(CCN2CC(=O)N(Cc3ccccc3)C(=O)C2)CC(=O)N1Cc1ccccc1	FGF22 binding 44 (no result: Vif inh)
CCOC(=O)[C@]12CCCC=C1N(Cc1ccccc1)C(=O)[C@H](CC(=O)NCc1cccc(C(F)(F)F)c1)C2	none (no result: Vif inh)
O=C(C[C@H]1C[C@H]2c3cc(NC(=O)Cc4ccncc4)ccc3O[C@H]2[C@H](CO)O1)NCc1ccccn1	none (no result: Vif inh, FGF22 binding)
COc1ccccc1N1CCN(C(=O)NCc2ccc(Cl)cc2)CC1	none
CO[C@@H](CN(C)C(=O)c1ccccc1F)[C@H](C)CN([C@@H](C)CO)S(=O)(=O)c1ccc(C)cc1	none (no result: Vif inh)
CCn1cnc2scc(-c3ccccc3)c2c1=O	none (no result: F508del corr, FGF22 binding)
COC(=O)c1ccc(COC(=O)c2ccc(CO)cc2)o1	FGF22 binding 44.0
COc1ccc(CNC(=O)C[C@H]2C=C[C@H](NC(=O)c3ccc4c(c3)OCO4)[C@@H](CO)O2)cc1	none (no result: Vif inh)
CCCNC(=O)[C@@H]1[C@@H](CO)[C@@H]2Cn3c(ccc(-c4cccc(F)c4)c3=O)[C@H]1N2Cc1ccccc1F	none (no result: Vif inh)
C[C@H](CO)N1C[C@H](C)[C@H](CN(C)Cc2ccccn2)Oc2cc(C#CC3CC3)ccc2S1(=O)=O	none (no result: Vif inh)
O=C(C[C@H]1C=C[C@H](NS(=O)(=O)c2ccc(F)cc2)[C@H](CO)O1)NC1CCCCC1	none (no result: Vif inh)
Cc1ccc(NC(=O)COC(=O)CCc2c[nH]c3ccccc23)cc1[N+](=O)[O-]	FGF22 binding 43
CCOc1cc(N2CCOCC2)c(OCC)cc1NC(=S)NCCCOC	FGF22 binding 43
CCC(=O)N1CC[C@@H]2[C@@H](CO)N(C)c3ccc(-c4ccc(C#N)cc4)cc3[C@@H]21	none (no result: Vif inh)
CC(OC(=O)c1ccc(Cl)c([N+](=O)[O-])c1)C(=O)N1CCN(Cc2ccccc2)CC1 (configuration not stated)	none
CC(=O)c1cc(-c2ccccc2)n(CCC(=O)NC2CCCCC2)c1C	none (no result: F508del corr, FGF22 binding)
CSCc1ccc(C(=O)OCc2nc3ccccc3s2)o1	FGF22 binding 43
O=C(C[C@@H]1CC[C@@H]2[C@H](COC[C@@H](O)CN2Cc2ccc3c(c2)OCO3)O1)Nc1ccc(-c2ccccc2)cc1	none (no result: Vif inh)
CN1c2ccc(-c3cccc(F)c3)cc2[C@H]2[C@H](CCN2S(=O)(=O)c2cccc(F)c2)[C@@H]1CO	none (no result: Vif inh)
C[C@H]1CN([C@@H](C)CO)S(=O)(=O)c2ccc(-c3cccc(F)c3)cc2O[C@@H]1CN(C)C(=O)Nc1cc(F)ccc1F	none (no result: Vif inh)
O=C(NCCN1CCN(c2ccccc2)CC1)c1ccc2c(c1)[nH]c(=S)n1c3ccccc3nc21	FGF22 binding 43.3
Nc1ccccc1SCC(=O)Nc1nc(-c2ccccc2)cs1	FGF22 binding 1.5
CS(=O)(=O)Nc1ccc2c(c1)[C@@H]1C[C@@H](CC(=O)NCc3cccnc3)O[C@@H](CO)[C@@H]1O2	none (no result: Vif inh)
COc1ccc(NC(=O)N(C)C[C@H]2Oc3c(NC(=O)c4ccncc4)cccc3C(=O)N([C@@H](C)CO)C[C@@H]2C)cc1	none (no result: Vif inh)
O=C(NCC[C@@H]1CC[C@H](NS(=O)(=O)c2ccc(Cl)cc2)[C@H](CO)O1)c1ccc2c(c1)OCO2	none (no result: Vif inh)
C[C@H]1CN([C@@H](C)CO)S(=O)(=O)c2ccc(-c3cccc(C#N)c3)cc2O[C@H]1CN(C)C(=O)Nc1cc(F)ccc1F	none (no result: Vif inh)
O=C(COc1cccc(F)c1)Nc1nc(-c2ccccn2)cs1	FGF22 binding 44
CCn1c(Cc2cccs2)nnc1SCC(=O)NC(C)(C)C	FGF22 binding 43
O=C(NNC(=O)c1ccc([N+](=O)[O-])cc1)c1ccc(NS(=O)(=O)c2cccs2)cc1	none
O=C(O)c1ccc(NC(=O)c2cn(-c3ccccc3)nc2-c2ccc(Br)cc2)cc1	FGF22 binding 1.6
C[C@H](CO)N1C[C@H](C)[C@H](CN(C)C(=O)NC2CCCCC2)Oc2ncc(C#CC(C)(C)O)cc2C1=O	none (no result: Vif inh)

Source: PubChem BioAssay (Broad Institute)
